ALDH1A1 block – inhibitors of human aldehyde dehydrogenase 1A1. Purified ALDH1A1, NADH fluorescence, propionaldehyde substrate. AID 1030. P00352. hit rate 7.3% among 220,000. Potency, µM (doses to about 75.3 µM), for the others: at the highest dose activity, negative = inhibition, hits mostly inhibitors; active means well fitted inhibition curve with a large enough effect, not every such curve was filed as active; inconclusive means small, poorly fitted or top-dose-only effect, or another doubt; inactive means no such curve, though single readings can be large or run the other way;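 further: potency means the concentration at half of the fitted maximal effect; plate controls were no enzyme wells and a reference inhibitor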
NPSR antagonist – neuropeptide S receptor (human) antagonism, cAMP; CHO-NPSR cells, cAMP TR-FRET, antagonist mode; Potency, µM (titrated, usually from 38.3 µM), without a hit: at the top dose activity change, negative = inhibition, actives largely listed as inhibitors; hit rate 1% among 220,000; AID 1461; further: potency means the concentration at half of the fitted maximal effect; nearly all actives have a fitted effect of over 50% in size
Target sequence (Q6W5P4 whole entry, looked up): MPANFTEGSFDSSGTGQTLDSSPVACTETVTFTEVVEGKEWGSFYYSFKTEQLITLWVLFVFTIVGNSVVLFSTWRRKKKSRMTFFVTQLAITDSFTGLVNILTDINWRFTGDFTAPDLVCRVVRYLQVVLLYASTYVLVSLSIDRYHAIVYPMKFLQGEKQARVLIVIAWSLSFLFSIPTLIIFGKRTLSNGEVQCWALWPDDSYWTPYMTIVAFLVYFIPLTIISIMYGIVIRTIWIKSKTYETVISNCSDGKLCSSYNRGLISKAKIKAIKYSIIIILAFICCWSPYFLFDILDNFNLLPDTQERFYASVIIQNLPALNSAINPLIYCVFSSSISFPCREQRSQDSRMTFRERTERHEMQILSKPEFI
Sfp inh – Sfp phosphopantetheinyl transferase inhibition. Q9F4F7. Biochemical Sfp PPTase activity, qHTS. Potency, µM, for the others: largest response in the series, negative = inhibition, hits mostly inhibitors. hit rate 3.5% among 310,000;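 further: the enzyme is Sfp with the accession as filed and its product quenches rhodamine fluorescence; potency means the concentration at half of the fitted maximal effect; 0% = enzyme reaction without inhibitor and -100% = no enzyme wells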
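Fluorescence-quenching assay: 15 nM Sfp-PPTase preincubated 15 min at room temperature with compound, then 5 uM rhodamine-CoA and 12.5 uM BHQ-2-labelled YbbR peptide added. Fluorescence (ex 525/em 598 nm) read at start and after 30 min; difference gives rate.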
RGS12 GoLoco inh – blocks human Gai1 binding to RGS12 GoLoco peptide, red readout; AID 880; Potency, µM (top dose mostly 61.6 µM), without a hit: at the highest dose activity, negative = inhibition, hits mostly inhibitors; hit rate 0.44% among 230,000; Gai1:RGS12 GoLoco peptide FP, rhodamine, 10 min; P63096; active means well fitted inhibition curve with a large enough effect, not every such curve was filed as active; inactive means no such curve, though single readings can be large or run the other way; further: potency means the concentration at half of the fitted maximal effect; nearly all actives have a fitted effect of over 30% in size
Target sequence (P63096 whole entry, looked up): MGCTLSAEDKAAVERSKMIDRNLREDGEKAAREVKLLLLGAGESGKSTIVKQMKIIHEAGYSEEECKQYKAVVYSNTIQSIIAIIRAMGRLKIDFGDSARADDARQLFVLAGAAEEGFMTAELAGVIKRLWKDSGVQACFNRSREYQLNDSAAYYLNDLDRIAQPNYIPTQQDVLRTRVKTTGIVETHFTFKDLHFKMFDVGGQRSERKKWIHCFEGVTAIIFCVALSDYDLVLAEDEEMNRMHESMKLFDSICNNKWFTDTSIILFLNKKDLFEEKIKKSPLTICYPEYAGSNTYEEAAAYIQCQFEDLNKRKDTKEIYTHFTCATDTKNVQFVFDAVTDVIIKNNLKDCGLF
FBPA coupling cs – counter-screen for Giardia aldolase inhibitors: coupling enzyme system. coupling enzyme system counterscreen, AmpLite Red fluorescence. activity change, negative = inhibition, % at 58.2 µM, hits read low. hit rate 0.67% among 290,000. AID 2472; in the data active means activity change below about -30%
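Final compound at 57.5 uM, incubated 10 min at RT with coupling enzyme reagent (glyceraldehyde-3-phosphate), then 20 min with substrate and AmpLite Red detection. Fluorescence read at 525/598 nm; tests interference with the coupling assay, not aldolase inhibition.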
KDM4E inh – JMJD2E (human) inhibition; JMJD2E catalytic domain, FDH-coupled NADH fluorescence (FDH is formaldehyde dehydrogenase); B2RXH2; Potency, µM (series often up to 57.1 µM), for the others: at the top dose activity change, negative = inhibition, usual class: inhibitors; hit rate 1.6% among 230,000; AID 2147; active means well fitted inhibition curve with a large enough effect, not every such curve was filed as active; inconclusive means small, poorly fitted or top-dose-only effect, or another doubt; inactive means no such curve, though single readings can be large or run the other way;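 further: potency means the concentration at half of the fitted maximal effect; 0% = wells with enzyme and -100% = buffer wells without enzyme; nearly all actives have a fitted effect of over 50% in size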
Starred values were filed as active, the others as inactive; ? = inconclusive; · = no result given; [ ] = dose if it differs, or a comment. Compounds with a hit are over-represented: about 8.5% of the library has one in this group of screens. Unless noted, the call rests on the fitted dose curve; in most records, active means well fitted curve in the direction sought with a large enough effect; inconclusive means small, poorly fitted or top-dose-only effect, or another doubt; inactive means no such curve, though single readings can be large; an effect the other way counts as inactive or inconclusive. Unless noted, on the % scale 0 is the no-effect control and ±100 the full control effect.

SMILES	ALDH1A1 block	NPSR antagonist	Sfp inh	RGS12 GoLoco inh	FBPA coupling cs	KDM4E inh
Cc1cc(/C=C(/C#N)c2nc3ccccc3[nH]2)c(C)n1-c1ccccc1C(=O)O	?	-8%	18%	68%	-8	-6%
C=CCSC1=C(C#N)C(c2ccccc2OCC)C(C#N)C(=O)N1 (configuration not stated)	?	-10%[46.1 µM]	35µM*	1%	6	-19%
O=C(Nc1ccccc1)/C(=C/c1ccc(F)cc1)NC(=O)c1ccco1	·	·	10%	·	3	·
N#Cc1ccc(NC(=O)Nc2ccc(Cl)cc2)cc1	-4%	-9%[46.1 µM]	-10%	-1%	-6	-2%
CC(C(=O)OCC(=O)c1ccc([N+](=O)[O-])cc1)N1C(=O)C2C3CCC(C3)C2C1=O (configuration not stated)	3.2µM*	5%	-17%	-5%	1	0%
COc1ccc(CCOC(=O)c2ccc(N)c([N+](=O)[O-])c2)cc1	·	·	-8%	·	·	·
O=C1C=C(N2CCOCC2)c2ccccc2C1=O	·	·	8%	·	-66*	·
COC(=O)/C(=C/c1c[nH]c2ccccc12)NC(C)=O	-1%	9%	6%	-12%	0	20µM*
NNc1nnc2c3cc(F)ccc3n(Cc3ccccc3)c2n1	·	-18%	-2%	8%	2	?
COc1cc(OC)c(NC(C)C(=O)NCc2ccccc2)cc1Cl (configuration not stated)	-16%	-14%	?	8%	-50*	-29%
Nc1ccccc1SSc1ccccc1N	·	?	3.5µM*	-22%	-4	3%
CCOc1cc(/C=N/Nc2nc(=O)[nH]nc2C)ccc1O	5%	-18%	71µM*	2%	-4	4%
N#CCCS(=O)(=O)c1nnnn1-c1ccccc1	0.45µM*	?	?	-10%	0	-2%
CCOC(=O)CSc1nc2c(c(-c3ccc(C)o3)c1C#N)CCCC2	?	?	14µM*	-15%	-20	?
CCOc1ccc(-c2cn3ccccc3n2)cc1[N+](=O)[O-]	?	14%	10%	7%	-1	-7%
CCOc1ccccc1N1CCN(Cc2cn[nH]c2-c2ccc(F)cc2)CC1	7%	?	-1%	6%	0	3%
Cc1csc2c(SCC(=O)NNC(=O)C(Cl)Cl)ncnc12	28µM*	34%	26%	10%	11	13%
CC1=NN(c2ccc(Cl)c(C(=O)O)c2)C(=O)C1	6%	17%	13%	7%	5	?
Cc1ccc(NC(=S)NNC(=S)Nc2ccc(C)cc2C)cc1	0.45µM*	26%	13µM*	18%	-3	-8%
O=C(NN1CCOCC1)c1ccc(Cl)cc1[N+](=O)[O-]	·	·	5%	·	·	·
CC(NC(=O)CCNS(=O)(=O)c1cccc2nonc12)c1ccccc1 (configuration not stated)	·	·	14%	·	0	·
COc1cc(OC)c(NC(=O)Nc2cc(C)on2)cc1Cl	·	·	12%	·	1	·
Cc1cccc(C)c1NC(=O)CC(NCCc1ccccc1)C(=O)O (configuration not stated)	1%	7%	9%	-4%	4	12%
O=C(CCCCC(=O)N1CCN(c2ccccc2)CC1)N1CCN(c2ccccc2)CC1	-13%	?	10%	-3%	3	2%
CCCc1ccc(OCc2ccc(C(=O)N3CCSCC3)o2)cc1	·	·	-5%	·	1	·
SMILES	ALDH1A1 block	NPSR antagonist	Sfp inh	RGS12 GoLoco inh	FBPA coupling cs	KDM4E inh
COc1ccc(-c2nc(C#N)c(NCCCN3CCOCC3)o2)cc1	?	-10%[46.1 µM]	1%	-8%	-5	5µM*
N#C/C(=C(/O)COC(=O)c1ccc(C#N)cc1)c1nc2ccccc2s1	-7%	-5%	50µM*	55%	12	1%
O/N=C/c1ccn(-c2ccc(Br)cc2)c1	8%	26%	-2%	-1%	1	7%
COC(=O)c1ccc(CSc2nnc(-c3ccncc3)n2Cc2ccccc2)o1	25µM*	2%[46.1 µM]	-7%	·	0	-2%
COc1cc(C(O)c2nc3ccccc3s2)cc(OC)c1OC (configuration not stated)	·	8%	23%	5%	-2	12%
COc1ccccc1N1CCN(C(=O)c2ccccc2Oc2ccccc2)CC1	0.56µM*	-19%[7.67 µM]	11%	-43%	0	7%
O=C(OCc1ccco1)c1ccc(S(=O)(=O)N2CCCCC2)cc1	28µM*	-23%[46.1 µM]	22µM*	4%	1	-3%
CCOc1ccccc1NC(=O)N1CCC(C(=O)c2ccc(F)cc2)CC1	5µM*	-16%[46.1 µM]	3%	1%	3	-6%
CCC(C)(C)NC(=O)c1cc([N+](=O)[O-])ccc1N1CCOCC1	3%	2%	9%	4%	2	1%
COc1ccc(CN2CCN(Cc3ccc(CO)o3)CC2CCO)cc1C (configuration not stated)	·	·	15%	·	0	·
COc1ccc(CCNC(=O)c2nn(C)c3c2CS(=O)(=O)c2ccccc2-3)c(OC)c1	·	·	6%	·	1	·
CCOc1ccc(C(=S)NC2CCCCC2)cc1	8.9µM*	-20%[46.1 µM]	6%	-9%	1	5%
CCOc1ccccc1NC(=O)COn1nnc2ccc(Cl)cc21	16µM*	-20%[46.1 µM]	-4%	-18%	2	2%
COc1cccc(C(=O)/C=C/c2ccc(N3CCCCC3)c([N+](=O)[O-])c2)c1	14µM*	-47%	-1%	6%	-7	-8%
CCOC(=O)C1CCN(C(=O)CCCn2nc(C)c3c(C)n(-c4ccc(C)cc4)nc3c2=O)CC1	·	·	5%	·	0	·
CN(C)/C=N/NC(=O)c1ccccc1	4%	25%	1%	1%	-1	?
COc1cccc(CN2CCN(Cc3nc(-c4cccc(F)c4F)oc3C)CC2=O)c1	25µM*	-17%	3%	10%	2	-5%
Cc1cc(C)nc(Nc2cccc(Cl)c2)n1	·	·	11%	·	8	·
Clc1ccc(NCn2cncn2)nc1	19µM*	4%[46.1 µM]	?	4%	2	-5%
COc1ccccc1CNC(=O)c1ccc2c(=O)n3c(nc2c1)CCCCC3	·	·	9%	·	2	·
